# Inconclusive results are not listed. Unmarked numbers belong to inactive results. The call rests on the fitted dose curve; in most records, active means well fitted activation curve with a large enough effect; inconclusive means small, poorly fitted or top-dose-only effect; inactive means no such curve, though single readings can be large or run the other way.
# Molecular target: D(1A) dopamine receptor (Homo sapiens) (UniProt P21728)
# Experiment: HTS Assay for Allosteric Agonists of the Human D1 Dopamine Receptor: Primary Screen for Potentiators (AID 488982); further: 0% is about no effect
# Details: HEK293 T-REx D1 inducible cells, calcium flux, kinetic fluorescence; series mostly up to 8.37 µM; activity, positive = potentiation: at the top concentration
# Excerpt: Dopamine receptors (DARs) are involved in the etiology and/or therapy of a number of neuropsychiatric and endocrine disorders. For instance, all receptor-based antiparkinsonian drugs work via stimulating the […] DAR subtype whereas all FDA-approved antipsychotic agents are antagonists of this receptor. […] There are three different types of allosteric modulators that we are seeking, two of which will stimulate or augment receptor signaling, allosteric agonists and potentiators, while the third, allosteric antagonists, will attenuate receptor signaling. The present primary screening assay measures compound agonism by tracking calcium flux in a […], inducible Hek293 Trex D1 cell line.
# Freshly passaged cells are plated in 1536 well black, clear bottom plates at a density of 4000 cells/well in 3 ul of complete media containing 1x tetracycline inducer. After an overnight incubation at 30 C in 5% CO2, cells are loaded with 2 ul of the no wash Calcium Assay Kit (ABD Bioquest) and incubated at room temperature for 30 to 90 minutes. A 10 cycle (1 second/cycle) baseline measurement is taken and then the FDSS online 1536 pintool delivers 23 nl of compound library (as well as dopamine controls) to the plate. The plate is measured for kinetically at 1 cycle/sec for 180 seconds and is considered to be the agonist portion of the assay (eg, compounds which activate a positive calcium response during this portion are flagged as potential agonists). Following the 180 second read, 1 ul of an EC20 of dopamine is delivered by an onboard pipette head. Measurements are taken kinetically for an additional 180 seconds.
# Chain of D(1A) dopamine receptor (Homo sapiens) (P21728 whole entry, looked up): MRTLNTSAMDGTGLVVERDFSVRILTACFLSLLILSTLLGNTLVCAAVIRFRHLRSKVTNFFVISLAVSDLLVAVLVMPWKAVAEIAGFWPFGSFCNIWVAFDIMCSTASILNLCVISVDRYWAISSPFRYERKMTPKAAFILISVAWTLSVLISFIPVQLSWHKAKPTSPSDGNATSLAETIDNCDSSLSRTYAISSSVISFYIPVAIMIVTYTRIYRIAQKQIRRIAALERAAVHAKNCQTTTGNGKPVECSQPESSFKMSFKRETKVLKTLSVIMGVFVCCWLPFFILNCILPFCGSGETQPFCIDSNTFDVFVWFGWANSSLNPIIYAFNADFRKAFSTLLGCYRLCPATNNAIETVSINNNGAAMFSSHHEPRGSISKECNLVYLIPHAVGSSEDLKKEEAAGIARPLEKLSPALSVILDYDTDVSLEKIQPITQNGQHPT
row,Compound,"activity, positive = potentiation"
1,CC(C)(C)c1o[nH]c(=O)c1CC(N)C(=O)O (stereo not given),5.23%
2,O=S1(=O)N(CCN2CC=C(c3c[nH]c4cc(F)ccc34)CC2)c2cccc3c2N1CCC3,-104%
3,CCCN1CCC[C@@H](c2cccc(O)c2)C1,-62.3%
4,CCCCCCCCCCCCCC(=O)O[C@@H]1[C@@H](C)[C@@]2(O)[C@@H](C=C(CO)C[C@@]3(O)C(=O)C(C)=C[C@@H]23)C2C(C)(C)[C@@]21OC(C)=O (stereo not given in full),28.8%
5,COc1ccc2[nH]c3c(c2c1)CCNC3,-38.1%
6,C[Se]C[C@H](N)C(=O)O,6.73%
7,NC(=O)COc1c(F)cc(SCCNS(=O)(=O)c2ccccc2)cc1F,-11.5%
8,CN(C(=O)Cc1ccc(Cl)c(Cl)c1)C(CN1CCCC1)c1cccc(OCC(=O)O)c1 (stereo not given),-4.74%
9,COc1ccc2c(c1)C13CCCCC1C(C2)N(C)CC3 (stereo not given),5.93%
10,CC(C)[C@@]1(NC(=O)[C@@H]2C[C@@H]3c4cccc5[nH]cc(c45)C[C@H]3N(C)C2)O[C@@]2(O)[C@@H]3CCCN3C(=O)[C@H](Cc3ccccc3)N2C1=O,-104%
11,CCOC(=O)c1ncn2c1[C@@H]1CCCN1C(=O)c1cc(OC)ccc1-2,-19.4%
12,c1ccc2cc(CC3=NCCN3)ccc2c1,10.2%
13,CN1CCc2cccc(Cl)c2CC1,-94.7%
14,NCCc1ccc(S(=O)(=O)F)cc1,17.7%
15,N[C@@]1(C(=O)O)CC[C@@H](C(=O)O)C1,1.88%
16,Oc1ccc2c3c1O[C@H]1c4[nH]c5ccccc5c4C[C@@]4(O)C(C2)N(CC2CC2)CCC314 (stereo not given in full),8.23%
17,COc1ccc2c(c1)c(CCN1CCOCC1)c(C)n2C(=O)c1cccc(Cl)c1Cl,23.7%
18,CCCn1c(=O)c2[nH]c(C3CCCC3)nc2n(CCCOC(=O)c2ccc(S(=O)(=O)F)cc2)c1=O,-7.47%
19,NC(=O)c1cc(N2CC2)c([N+](=O)[O-])cc1[N+](=O)[O-],0.865%
20,C=CCN1CCC23c4c5ccc(O)c4O[C@H]2C(=O)CC[C@@]3(O)C1C5 (stereo not given in full),-14.8%

row,Compound,"activity, positive = potentiation"
1,NC(=O)CI,23.2%
2,C[N+](C)(C)CC#CCN1CCCC1=O,29.1%
3,C=CCN(C1=NCCN1)c1c(Cl)cccc1Cl,2.24%
4,C[N+](C)(C)CC#CCOC(=O)Nc1cccc(Cl)c1,12%
5,CCS(=O)(=O)Nc1cccc(C(=C2CCCCC2)c2cnc[nH]2)c1,21.1%
6,CP(=O)(O)C1=CCNCC1,-5.69%
7,CC1(C(=O)O)C2CCC(O2)C1(C)C(=O)O (stereo not given),1.73%
8,NCC(O)c1cc(O)c(O)cc1F (stereo not given),-67.8%
9,C[N+]1(C)CCN(c2ccccc2)CC1,-9.47%
10,CCCN(CCC)[C@@H]1CCc2cccc(O)c2C1,33%
11,NC(Cc1cc(O)c(O)cc1O)C(=O)O (stereo not given),35.1%
12,Cc1cc([C@@H]2CCCN2C)on1,10.7%
13,CCCN(CCC)[C@H]1CCc2c(F)ccc(O)c2C1,12%
14,NC(N)=NOCC[C@H](N)C(=O)O,29.5%
15,COc1ccc2[nH]cc(CCN)c2c1,30.9%
16,CN1CCc2cc(O)cc3c2[C@H]1Cc1ccc(O)c(O)c1-3,-63.3%
17,C=CCN1CCc2cccc3c2[C@H]1Cc1ccc(O)c(O)c1-3,-49.7%
18,CN1CCC(c2c[nH]c3ccc(O)cc23)CC1,-69.2%
19,CN1C2CCC1CC(OC(c1ccccc1)c1ccccc1N)C2 (stereo not given),-1.53%
20,NC(Cc1ccc(N(CCCl)CCCl)cc1)C(=O)O (stereo not given),-23.9%
